Laboratory results as given in PubChem BioAssay.

assay: basal HepG2 mitochondrial membrane potential changes, profiling panel, cell-based, JC-1 fluorescence, 24 h, 100 nL compound (AID 1167); conditions: higher = more signal; further: test concentration not given here

Compound | z-score
CC(C)(C)OC(=O)CC[C@]1(C(=O)N2CCCCC2)COC(c2ccc(OCCCO)cc2)=N1 | -0.696
O=C1[C@@]23C=C(Br)[C@H](C[C@@H]2COC3)[C@@]12CO2 | -1.73
O=C1C[C@@](C(=O)NCc2ccccc2)(c2ccc([N+](=O)[O-])cc2)[C@@H](c2ccc(CO)cc2I)N1CC12CC3CC(CC(C3)C1)C2 | 0.878
O=C1C[C@@](C(=O)NCC(F)(F)F)(c2ccc([N+](=O)[O-])cc2)[C@@H](c2ccc(CO)cc2)N1CC12CC3CC(CC(C3)C1)C2 | -1.09
CN1C(=O)C2C=CC(C(O)c3ccc(I)cc3)N(Nc3ccccc3)C2C1=O (stereo not given) | -1.07
COc1cc(C(O)C2C=CC3C(=O)N(Cc4ccccc4)C(=O)C3N2n2cnnc2)cc(OC)c1OC (stereo not given) | 0.576
C=C(COC)/C(=C/C[C@@H](OC(=O)c1ccncc1)c1ccccc1OCCO)c1cc(C(=O)OC)ccc1OC | 1.35
CC(C)C[C@@H]1NC(=O)[C@@]23C(=O)N[C@@H](Cc4ccccc4)C2[C@H](C)[C@@]2(C)O[C@H]2C3/C=C/C/C=C\CNC(=O)[C@@H](C)NC1=O (stereo not given in full) | 0.991
CCCNC(=O)[C@@]1(Sc2ccc(C)cc2)CC(=O)N(C(C)C)[C@@H]1c1ccc(CO)cc1I | 0.632
CN1C(=O)C2C(C1=O)C1C=C(CCCO)C2C(c2cccs2)N1Cc1cc2c(cc1Br)OCO2 (stereo not given) | -0.129
C=C(CCCC)/C(=C/C[C@H](OC(C)=O)c1ccc(OCCO)cc1)c1cc(C(=O)OC)ccc1OC | 2.2
COC(=O)[C@@]1(Cc2ccc(OC)cc2)[C@H]2c3cc(C(=O)N4CCCC4)n(Cc4ccc(OC(F)(F)F)cc4)c3C[C@H]2CN1C(=O)c1ccccc1 | 0.225
CS(=O)(=O)CCOC(=O)C1=CC(CCCO)=CC(C2CC2)N(Cc2cccc(OC(F)(F)F)c2)C=C1C(=O)OCCS(C)(=O)=O (stereo not given) | 1.92
COC(=O)C1=CC(CCCO)=CC(C)N(Cc2cccc(OC(F)(F)F)c2)C=C1C(=O)OC (stereo not given) | 1.12
[N-]=[N+]=NCc1ccccc1[C@@H]1OC(c2ccc(OCCCO)cc2)=N[C@]1(Cc1ccccc1)C(=O)NCCN1CCOCC1 | 1.14
CC(C)C(=C=CC[C@@H](O)c1cccc(OCCO)c1)C[C@@H](O)c1ccccn1 | -0.0286
O=C(NCC(O)CO)[C@@]1(CCS(=O)(=O)c2ccccc2)COC(c2ccc(OCCCO)cc2)=N1 (stereo not given in full) | -0.341
CCOC(=O)C1=C[C@@H](c2ccccc2)N(S(=O)(=O)c2ccc(C)cc2)[C@H]1c1ccccc1 | 1.62

Compound | z-score
CC(C)OC(=O)CC(=O)CC(O)c1ccc([N+](=O)[O-])cc1 (stereo not given) | 0.775
COC(=O)C1N=C(c2ccc(OCCCO)cc2)N(c2ccccc2)O1 (stereo not given) | 0.684
NC(=O)NCC#Cc1ccc2c(c1)[C@]1(C(=O)N2)[C@H](C(=O)N2CCN(c3ncccn3)CC2)[C@H]2C(=O)O[C@H](c3ccccc3)[C@H](c3ccccc3)N2[C@@H]1c1ccc(OCCO)cc1 | -1.95
[N-]=[N+]=Nc1ccccc1C[C@]1(C(=O)O)N=C(c2ccc(OCCCO)cc2)O[C@H]1c1ccccc1 | -0.924
C=C(/C(=C/C[C@@H](OC(C)=O)c1ccc(OCCO)cc1)c1cc(C(=O)OC)ccc1OC)C(C)C | 0.149
COc1ccc(NC(=O)O[C@H]2[C@@H]3OC(=O)[C@H](Cc4cccc(Br)c4)C/C=C/C[C@@H](Cc4cccc(Br)c4)C(=O)O[C@H]3[C@@H](OC)O[C@@H]2CO)cc1 | 1.6
[N-]=[N+]=NCc1ccccc1[C@H]1OC(c2ccc(OCCCO)cc2)=N[C@@]1(CCS(=O)(=O)c1ccccc1)C(=O)NCc1ccccc1 | -0.627
COc1cc(NN2C(C(O)C3CCCCC3)C=CC3C(=O)N(C)C(=O)C32)cc(OC)c1OC (stereo not given) | -0.326
O=C1[C@@H]2[C@@H](CC(COc3ccccc3)=C3[C@@H](CCc4ccccc4)OB(O)C[C@@H]32)C(=O)N1Cc1ccccc1 | -0.851
O=C1OCCC=C[C@H]2OC34C=CCN(c5ccc(Cl)cc5)C(=O)[C@H]3N(CCCCCCO)C(=O)[C@@H]4C12 (stereo not given in full) | 1
CCOC(=O)C[C@H]1[C@H](OC(=O)c2ccccc2-c2ccccc2)[C@@H](NC(=O)c2ccc3ccccc3n2)c2cc(OCCCO)ccc2N1C(=O)c1ccccc1 | 0.549
COC(=O)[C@@]1(Cc2ccc(OC)cc2)[C@H]2c3cc(C(=O)N4CCCC4)n(Cc4ccc(S(C)(=O)=O)cc4)c3C[C@H]2CN1C(=O)c1ccccc1 | 2.63
C=C[C@@H](C)[C@@H](OC(=O)Nc1ccc(SC)cc1)c1ccc(OCCO)cc1 | -2.54
NCCCCCNC(=O)[C@@H]1C[C@@H]2C(=O)N3CCC[C@H]3C(=O)N2[C@@H]1c1ccc(O)cc1 | -0.0437
O=C1OCCC/C=C\[C@H]2OC34C=CCN(c5ccc6ccccc6c5)C(=O)[C@H]3N(CCCO)C(=O)[C@@H]4C12 (stereo not given in full) | -0.36
CC(=O)NCCCC[C@@H]1NC(=O)[C@@H]2C[C@H](C(=O)NCCCCCCN)[C@H](c3cccc(OCCO)c3)N2C1=O | -1.26
COCCOC(=O)N1C(=O)[C@@]2(c3cc(C#CCNC(N)=O)ccc31)[C@H](c1ccc(OCCO)cc1)N1[C@H](c3ccccc3)[C@H](c3ccccc3)OC(=O)[C@H]1[C@@H]2C(N)=O | -1.7
